# Assay outcomes: PubChem BioAssay, National Center for Advancing Translational Sciences (NCATS)
# ELG1 repair inh: blocks ELG1-dependent DNA repair in HEK293T cells | HEK293T ELG1-luciferase reporter, luminescence, 16 h; DNA damage induced by 5-fluorouridine | Potency, µM (titrated, usually from 46.1 µM), usual class: inhibitors | 330,000 compounds, 2.3% hits | AID 504467; also: nearly all actives have a fitted effect of over 55% in size
#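 Reporter activity after DNA damage by 5-fluorouridine is monitored. Compound-treated cells incubate 16 hr at 37 °C, then ONE-Glo is added for 30 min before luminescence reading.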
# Sfp PPTase inh: Sfp phosphopantetheinyl transferase inhibition. Q9F4F7. Biochemical Sfp PPTase activity, qHTS. Potency, µM, most hits filed as inhibitors. 310,000 compounds, 3.5% hits;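 also: the enzyme is Sfp with the accession as filed and its product quenches rhodamine fluorescence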
#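 After 15 min at room temperature with compound, 15 nM Sfp received 5 uM rhodamine-CoA plus 12.5 uM BHQ-2-ybbR (50 mM Hepes pH 7.6, 10 mM MgCl2). Rate came from the fluorescence difference over 30 min, ex 525/em 598 nm.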
# Giardia kill: kills Giardia lamblia. Giardia lamblia trophozoite viability. activity change, % at 7.66 µM, hits read low. 340,000 compounds, 0.15% hits; in the data active = activity change below about -80%; inconclusive = between about -30% and that limit;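 also: parasites exposed to compound for two days anaerobically before the ATP read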
#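 Trophozoites 100 cells/well + cpd; 48 hrs, 37 deg C, anaerobic. ATPLite 1-Step added, 15-30 min RT, luminescence read (ATP-based viability).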
# Coupling enz: coupling enzyme interference in Giardia aldolase counter-screen | coupling enzyme system counterscreen, AmpLite Red fluorescence | activity change, negative = inhibition, % at 58.2 µM, hits read low | 290,000 compounds, 0.67% hits; in the data active = activity change below about -30%
#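 Final compound at 57.5 uM, incubated 10 min at RT with coupling enzyme reagent (glyceraldehyde-3-phosphate), then 20 min with substrate and AmpLite Red detection. Fluorescence read at 525/598 nm; tests interference with the coupling assay, not aldolase inhibition.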
# Numbers stand for hits; 0 = inactive; ? = inconclusive; - = not tested or not shown. An excerpt weighted towards active compounds, which were near 5.5% of everything screened. Unless noted, calls follow the shape of the dose curve; as a rule, active = well fitted curve in the direction sought with a large enough effect; inconclusive = small, poorly fitted or top-dose-only effect, or another doubt; inactive = no such curve, though single readings can be large; an effect the other way counts as inactive or inconclusive.
SMILES,ELG1 repair inh,Sfp PPTase inh,Giardia kill,Coupling enz
CCC(=O)N1CCN(c2ccccc2NC(=O)COc2ccc(C(C)C)cc2)CC1,0,0,0,-
CCOC(=O)c1c(NC(=O)CSc2nc3ccccc3s2)sc(C)c1C,0,0,0,0
COc1ccc(/C(O)=C/c2nc3ccc(C(=O)NCCc4cccc(C)c4)cc3[nH]c2=O)cc1OC,3.26µM,0,0,0
Cc1cccc2c1cnn2C(=O)CCC(=O)NCC(C)c1ccccc1 (stereo not given),0,0,0,0
c1ccc(Cc2nnc3n2N=C(c2ccccc2)CS3)cc1,?,?,0,-54
COc1ccc(N=C2S/C(=C\c3ccc(Cl)c([N+](=O)[O-])c3)C(=O)N2CCN(C)C)cc1,0,39.8µM,0,0
CCCN1CC=C2C(C#N)=C(N)C(C#N)(C#N)C(c3cccc(OC)c3OC)C2C1 (stereo not given),0,0,0,0
O=C(COCc1ccccc1)N[C@@H]1c2ccccc2CC[C@@H]1OCc1ccccc1,?,-,0,-
Cc1cc(C)cc(-n2nnn(C3C/C(=N/NC(N)=S)C4OCC3O4)c2=S)c1 (stereo not given),0,56µM,0,0
O=C(NC(=S)Nc1cccc(NC(=S)NC(=O)c2ccccc2)c1)c1ccccc1,-,-,0,-
O=C1CCCC=C1[C@@H](O)COCc1ccccc1,-,0,-,0
CC(C)(C)N(Cc1ccccc1)C(=O)COC(=O)C1CCN(c2ccc(C(F)(F)F)cn2)CC1,0,-,0,-
CCn1c(=O)c(=O)n(CC)c2cc(S(=O)(=O)Nc3cc(C)ccc3C)ccc21,0,0,0,0
COc1cccc(S(=O)(=O)NCc2ccc(C(=O)Nc3cccc(Cl)c3)cc2)c1,18µM,0,0,0
CCOC(=O)c1csc(NC(=O)c2cc(OC)c(OC)c(OC)c2)n1,5.8µM,0,0,0
COc1ccc(/C=C2\SC(=S)N(CC(=O)OCC(=O)Nc3cc(Cl)cc(Cl)c3)C2=O)cc1,0,20µM,0,0
CCOC(=O)c1c(N)sc(N)c1C(=O)OCC,0,?,0,0
COc1cc(NS(=O)(=O)c2ccc(NC(=S)NC(=O)c3sc4ccccc4c3Cl)cc2)nc(OC)n1,0,50µM,0,0
CC(=O)CCc1oc2ccc([N+](=O)[O-])cc2c1-c1ccc(C)o1,?,0,?,0
O=c1c2c3c(sc2n(CCN2CCOCC2)c(=O)n1Cc1ccco1)CCCCC3,0,45µM,0,0
CC(=O)NS(=O)(=O)c1ccc(NC(=O)/C=C/c2ccco2)cc1,0,56µM,0,0
CCC(CO)Oc1cc(NC(=O)c2ccc(C)cc2)c2ncn(C(C)C)c2c1 (stereo not given),?,-,0,-
NCCCN(Cc1ccc(Cl)c(Cl)c1)c1ccccn1,-,-,0,-
Cc1ccc(S(=O)(=O)NCCc2nc3ccccc3[nH]2)cc1,0,0,0,0
CCCCNC(=O)C1CCN(Cc2ccccn2)CC1,0,56µM,0,0
SMILES,ELG1 repair inh,Sfp PPTase inh,Giardia kill,Coupling enz
O=C(Nc1ccc(C(=O)O)cc1)/C(=C\c1ccco1)NC(=O)c1ccccc1,0,20µM,0,0
COc1ccccc1NC(=O)COC(=O)c1ccccc1OCC(=O)Nc1ccc(SC(F)F)cc1,0,0,0,0
CNCC(=O)NCC(=O)N[C@@H](Cc1ccccc1)C(=O)N[C@@H](CC(C)C)C(=O)O,-,0,-,-
CC(=O)Nc1cccc(NC(=O)COc2ccc3c(c2)OCO3)c1,?,0,0,0
CCOC(=O)c1cc(-c2ccc(F)cc2)nc2c1c(=O)[nH]c(=O)n2Cc1ccccc1,0,0,0,0
CCOC(=O)c1cccc(Nc2nc(-c3cccnc3)nc3ccccc23)c1,9.2µM,0,0,0
O=C(c1cnccn1)N1CCC2(CCCN(Cc3ccncc3)C2)CC1,-,0,-,0
FC(F)(F)c1cccc(NC(=S)NNC(=S)NCc2ccccc2)c1,?,45µM,0,0
Brc1ccc2[nH]ncc2c1,0,0,0,0
O=C1CC(Cc2ccccc2)C(=O)N1Cc1ccco1 (stereo not given),0,14.1µM,0,0
C=CCn1c(SCc2nc3cc(C(=O)OC)ccc3c(=O)[nH]2)nc2sc(CC)cc2c1=O,8.2µM,0,0,0
COc1ccc(-c2cc(C(=O)Nc3ccc(S(N)(=O)=O)cc3)c3ccccc3n2)cc1OC,0,0,0,0
Cc1cccc(C(=O)Nc2ccc(S(=O)(=O)N3CCOCC3)cc2C)c1,0,0,0,0
CCC1=C2CC[C@H]3C(=O)NC(=O)[C@H]3[C@H]2[C@@]2(C)C(=NCC3CC3)OC(=O)N2C1=O,-,0,-,0
Cc1cccc(NC(=O)c2cc(NC(=O)c3ccco3)ccc2Cl)n1,12µM,0,0,0
CCn1c(SCc2ccc(C#N)cc2)nnc1-c1ccc(S(=O)(=O)N2CCCCC2)cc1,10µM,0,0,0
Cc1ccc(-c2nnc(SCC(=O)N(C)C)nc2-c2ccc(C)cc2)cc1,?,0,0,0
c1ccc(-c2ccc(C3=Nn4c(Cn5nnc6ccccc65)nnc4SC3)cc2)cc1,?,28µM,0,0
CC(=O)/C=C/c1ccc(C)o1,0,40µM,0,0
CCOCCCNC(=O)c1ccc2c(=O)n(CCCOCC)c(=S)[nH]c2c1,?,0,0,0
O=C(Nc1ccncc1)c1ccc2c(c1)S(=O)(=O)c1ccccc1C2=O,9.2µM,0,0,0
COc1cccc(C(=O)Nn2c(-c3cccs3)nc3ccccc3c2=O)c1OC,?,?,0,0
OC[C@H]1OC(O)[C@@H](O)[C@@H](O)[C@H]1O (stereo not given in full),-,0,-,0
O=C(NC(=S)Nc1ccc(N2CCOCC2)c(Cl)c1)c1sc2ccccc2c1Cl,?,?,0,0
Brc1ccc(-c2ccc(CNCc3ccccn3)o2)cc1,0,0,0,0
SMILES,ELG1 repair inh,Sfp PPTase inh,Giardia kill,Coupling enz
O=C(c1cc(Cl)ccc1Cl)N1CCN(c2ccccn2)CC1,0,0,0,0
COC(=O)[C@H](C)NC(=O)c1cc2c(cn1)[nH]c1ccccc12,0,8.91µM,0,0
COc1ccc(/C=C/C(=O)C(C)(C)C)cc1OC,0,0,0,0
COc1ccc(S(=O)(=O)Oc2c(OC)cc(C(=S)N3CCOCC3)cc2OC)cc1,0,28µM,0,0
CCc1cc(=O)oc2cc(OCC(=O)N3CCC[C@H]3C(=O)O)ccc12,0,0,0,0
Cc1c(C(=O)c2ccc(F)cc2F)c2ccccn2c1CCC#N,0,?,0,-40
